In all, about 290,000 compounds went through this assay and about 27,000 (9.3%) were called active. Rule as the data show it: active = inhibition mostly above about 28% (no sharp cut-off); inactive = mostly below about 43%. This excerpt belongs to a sample that is enriched for actives.
Test: A qHTS for Small Molecule Inhibitors of Shiga Toxin; also: 0% is about no effect
Conditions: Vero cells, Shiga toxin protein synthesis inhibition reporter; at 38.7 µM, active compounds read high

Compound | inhibition
Cc1csc(Nc2ccc(Cl)cc2)[n+]1-c1ccc(Cl)cc1 | 19.3% (inactive)
COc1ccc(C)cc1Nc1nc(-c2c(C)[nH]c3ccccc23)cs1 | -3.8% (inactive)
CCOCCOC(=O)C(C)Oc1ccc(Oc2ncc(C(F)(F)F)cc2Cl)cc1 (configuration not stated) | -6.29% (inactive)
Cc1ccc(C23CC4CC(CC(C(=O)NCC(=O)O)(C4)C2)C3)cc1 | -7.52% (inactive)
Cc1nn(C(C)(C)C)c(OC(=O)CC(C)C)c1S(=O)(=O)c1ccccc1 | -3.07% (inactive)
Cc1nc(N2CCOCC2)c2c(C)c(C(=O)Nc3ccc(C(F)(F)F)cc3)sc2n1 | -15.2% (inactive)
C=CCn1c(SCC(N)=O)nnc1-c1cc2c(s1)CCC(CC)C2 (configuration not stated) | 76.9% (active)
O=C(Cc1ccc(Cl)c(Cl)c1)Nc1ccc(SC(F)F)cc1 | 43% (active)
Nc1nnnn1/N=C/c1cccs1 | -9.54% (inactive)
Cc1nn(CC(=O)Nc2ccc3c(c2)nc(CN2CCCCC2)n3C)c(=O)c2ccccc12 | -8.7% (inactive)
CCn1c(=N)c(C(=O)NCCCOC)cc2c(=O)n3cccc(C)c3nc21 | -7.15% (inactive)
Cc1cc(Nc2ccccc2)n(C(=O)c2ccc(N)cc2)n1 | 47.2% (active)
O=Cc1cn(-c2ccccc2)nc1-c1ccccn1 | 16.4% (inactive)
O=C(CSc1ccccc1)Nc1nnc(/C=C/c2ccccc2)s1 | -38.9% (inactive)
CC(=O)c1ccc2c(c1)OCCOCCOc1ccc(C(C)=O)cc1OCCOCCO2 | -5.3% (inactive)
CC(=O)Nc1ccc(-c2csc(NC=C3C(=O)OC(C)(C)OC3=O)n2)cc1 | 54% (inactive)
CCCCNC(=O)C1CCC(=O)N1CCc1ccccc1 (configuration not stated) | 2.74% (inactive)
Cc1ccc(NC(=O)NC(=O)N(C2CCCCC2)S(=O)(=O)c2ccccc2)cc1 | 0% (active)
COc1ccc(N2CCN(C(=O)/C(C#N)=C/c3ccccc3)CC2)cc1 | 33.9% (inactive)
CN(C(=O)CCn1c(=S)oc2ccccc21)C1CCCCC1 | -6.3% (inactive)
CC1CN(C(=O)CCC(=O)NCCCN2CCC(Cc3ccccc3)CC2)c2cc(Cl)ccc2O1 (configuration not stated) | -10.8% (inactive)
CC(C)CC(=O)Nc1ccc(Cc2ccncc2)cc1 | -5.26% (inactive)
O=C(COC(=O)CCC(=O)c1cccs1)NCc1ccco1 | -12.8% (inactive)
CC(C)C(=O)Nc1cccc(NC(=O)c2ccc([N+](=O)[O-])cc2Cl)c1 | 16.6% (inactive)
NS(=O)(=O)c1ccc(NC(=O)COC(=O)c2ccc(Cl)nc2)cc1 | -4.23% (inactive)

Compound | inhibition
O=C(CCC1CCCN(C(=O)Cc2ccc(F)cc2)C1)N1CCN(c2ccccn2)CC1 (configuration not stated) | -2.14% (inactive)
COc1ccc(C(O)(C2CCCCC2)C(CN2CCCC2)c2ccccc2)cc1 (configuration not stated) | 0.707% (inactive)
Cc1ccc2cc3cc(C(=O)N4CCCCCC4)oc3nc2c1 | 88.9% (active)
Cc1cc(OC(=O)c2ccc(OC(C)C)cc2)c([N+](=O)[O-])c(=O)[nH]1 | 13% (inactive)
CCOC(=O)c1c(C)[nH]c(C2=NNC(=NC(C)COC)SC2)c1C (configuration not stated) | 75.1% (active)
Cc1ccccc1NC(=O)C1CCN(C(=O)NC2CCCCC2)CC1 | -5.42% (inactive)
Cc1ccccc1Nc1nc(N)nc(CSc2nnc3ccccn23)n1 | 37.1% (inactive)
CC(=O)Nc1ccc(S(=O)(=O)N2CCN(C3CCCCCCC3)CC2)cc1 | -14.3% (inactive)
CSc1ccccc1NC(=O)c1cc(Cl)sc1Cl | 25.1% (inactive)
COc1cccc(CC2(CO)CCCN(CC3=Cc4cc(OC)ccc4OC3)C2)c1 (configuration not stated) | -9.4% (inactive)
Cc1cc(C)c(S(=O)(=O)N(C)CC(=O)NCC2CCCO2)c(C)c1 (configuration not stated) | -2.86% (inactive)
COc1ccc(Br)cc1C1C2C=CCC(C)C2C(=O)N1Cc1ccccc1 (configuration not stated) | 2.19% (inactive)
COc1ccc(S(=O)(=O)N(C)C)cc1NC(=O)CSc1ncccn1 | -6.2% (inactive)
Cc1nc(/N=C(\N)NC(=O)NC2CCCCC2)nc2ccccc12 | 30.3% (active)
CN1CCN(C(=O)c2ccccc2NC(=O)COc2ccccc2Cl)CC1 | 30.2% (active)
Cc1ccc(-c2noc(CC(c3ccccc3)c3ccccc3)n2)cc1 | -20.2% (inactive)
COc1ccc(/C=C2\SC(=O)N(CCC(=O)NCCCn3ccnc3)C2=O)cc1 | 65.3% (active)
Cc1ccc2c(c1)N(C(=O)CCC(=O)N1CCc3ccccc3C1)CCO2 | 2.26% (inactive)
CC(=O)Nc1ccc(/C=N/NC(=O)c2cccs2)cc1 | 97.3% (active)
O=C(Nc1cccc(O)c1)c1ccc(C(=O)c2ccccc2)o1 | 88% (active)
CN(CC(=O)Nc1ccc(F)cc1)C(=O)c1ccc(-c2ccc(Cl)cc2)o1 | 5.28% (inactive)
CC(C)(C)OC(=O)NNc1c2ccccc2nc2ccccc12 | 77% (inactive)
Cc1ccc(NS(=O)(=O)c2ccc(F)cc2)nc1 | -8.43% (inactive)
Cc1ccc(C(=O)NNC2=Nc3cc([N+](=O)[O-])ccc3OC2)cc1 | 40.3% (inactive)
O=S(=O)(c1ccc2c(c1)OCCCO2)N1CCN(S(=O)(=O)c2c(F)cccc2F)CC1 | -5.98% (inactive)

Compound | inhibition
CCN1CCN(c2ccc(NC(=O)c3cnccn3)cc2)CC1 | 48.5% (active)
O=C(/C=C/c1ccc2c(c1)OCO2)NCc1ccc(F)cc1 | 26.5% (inactive)
Cn1c(=O)c(=O)n(C)c2cc(S(=O)(=O)CCC(=O)N3CCCCC3)ccc21 | -4.02% (inactive)
COc1ccc(C2=NN(C(=O)CCC(=O)O)C(c3cccs3)C2)cc1OC (configuration not stated) | -6.96% (inactive)
CCS(=O)(=O)N1Cc2ccccc2CC1C(=O)Nc1nc2ccc(F)cc2s1 (configuration not stated) | 99.4% (active)
COc1cc(OC)c2c(C)cc(=O)oc2c1C(CCN1CCCCC1)c1ccc(N(C)C)cc1 (configuration not stated) | -4.37% (inactive)
CC(=O)Nc1ccc(S(=O)(=O)NC2Cc3ccccc3C2)cc1 | -3.63% (inactive)
O=C(/C=C/c1ccco1)Nc1cccc(-c2nc3ccccc3[nH]2)c1 | 157% (active)
Cc1cccc(N(C)C(=O)CN2C(=O)COc3ccc(S(=O)(=O)N4CCCCCC4)cc32)c1 | 4.44% (inactive)
CCOc1cc(/C=C2/C(=N)N3OC(C)=CC3=NC2=O)ccc1OC | -19.9% (inactive)
COc1ccc2c(c1)C(NS(=O)(=O)OCC(Cl)(Cl)Cl)CCC2 (configuration not stated) | -7.98% (inactive)
O=C(O)Cc1ccc(NC(=O)Nc2cccc3ccccc23)cc1 | -1.4% (inactive)
COc1cc2c(C(=O)N(C)c3cc(Cl)ccc3OC)cn(C)c(=O)c2cc1OC | -4.23% (inactive)
CCOc1ccc2nc(C(=O)N3CCCC(C)C3)sc2c1 (configuration not stated) | 129% (active)
COc1ccc(/C=N\NC(=O)c2sc(N)nc2C)cc1OC | 15.2% (inactive)
Cc1ccccc1CCNC(=O)C1CCC(=O)N(Cc2ccc(Cl)cc2)C1 (configuration not stated) | 13.3% (inactive)
COc1ccc(/C(O)=C2/C(=O)C(=O)N(c3nc(C)c(C)s3)C2c2ccco2)cc1 (configuration not stated) | 30.6% (inactive)
CCN(C(=O)COc1ccc(C(=O)c2ccccc2)cc1)c1ccccc1 | -10.2% (inactive)
CCN(C(=O)C1CCCN(c2nc(-c3ccc(OC)cc3)no2)C1)c1ccc(OC)cc1 (configuration not stated) | 9.76% (inactive)
O=C1CSC(=S)N1c1ccc(O)cc1 | -10.4% (inactive)
Cc1ccccc1C(=O)N1CCC(C(=O)Nc2ccc(S(=O)(=O)N(C)C(C)C)cc2)CC1 | 24.6% (inactive)
Cc1cc(N2CCN(c3ccccc3)CC2)nc(N2CCOCC2)n1 | -8.49% (inactive)
COc1ccccc1CNS(=O)(=O)CC12CCC(CC1=O)C2(C)C (configuration not stated) | -4.21% (inactive)
CC1(C)C(C=C(Cl)Cl)C1C(=O)NC(O)C(=O)c1ccccc1 (configuration not stated) | -9.33% (inactive)
O=C(CCN1C(=O)[C@@H]2Cc3ccccc3CN2C1=O)NCc1ccccc1 | -1.35% (inactive)

Compound | inhibition
CNC(=S)N1N=C(c2ccccc2)CC1c1ccc(Br)cc1 (configuration not stated) | 34.3% (active)
COc1ccc(/C=N/NS(=O)(=O)c2ccc(NC(C)=O)cc2)cc1 | 24.7% (inactive)
O=C(NCCN1CCOCC1)c1ccc(/C=C2\Sc3ccccc3N(Cc3ccc(F)cc3)C2=O)cc1 | -4.17% (inactive)
Cc1ccc(-c2ccnc3[nH]n(-c4ccccc4)c(=O)c23)cc1 | 17.7% (inactive)
COc1cccc(NC(=O)CN2CCN(c3nc(-c4cccc(OC)c4)cs3)CC2)c1 | -2.33% (inactive)
CCc1c(C)nc2cc(-c3cccs3)[nH]n2c1=O | 153% (active)
Clc1ccc(-c2nc3ccccn3c2CN2CCSCC2)cc1 | 20.5% (inactive)
CN1CCN(NC(=O)Nc2ccc(Br)cc2)CC1 | 24.3% (inactive)
Cc1cccc(NC(=O)c2nc[nH]c2C(=O)NCC(=O)OCc2ccccc2)c1 | -6.49% (inactive)
O=C(CSc1nnc(CNC(=O)c2ccc(F)cc2)o1)Nc1ccc2c(c1)OCO2 | -2.6% (inactive)
O=S(=O)(NC1CC1)c1ccc(F)c(F)c1 | 20.3% (inactive)
O=Cc1c(NCCCN2CCCC2=O)c2ccccc2[nH]c1=O | 7.22% (inactive)
CC(C)(C)c1ccc(C(=O)N2CCC(C(=O)N3CCCCC3)CC2)cc1 | -4.15% (inactive)
COc1ccc(NC(=O)NCCN2CCN(c3ccc(C)cc3)CC2)c(Cl)c1 | -4.91% (inactive)
COc1ccc(-n2nc3c(N4CCC(C(=O)NCc5ccccc5)CC4)nnc(C)c3c2C)cc1 | -7% (inactive)
O=[N+]([O-])c1ccc(N2CCN(c3ccc(F)cc3)CC2)cn1 | 20.3% (inactive)
Cc1ccc2cc(/C=N/Nc3ccc(C(=O)O)cc3)c(Cl)nc2c1 | 51.3% (active)
COc1ccc(-c2cn3ccsc3n2)cc1 | 43.6% (active)
CCCCn1c(SCC(=O)N2CCOCC2)nc2c1c(=O)n(C)c(=O)n2C | -5.05% (inactive)
Cc1ccc(/C([O-])=C(/C(=S)NCc2ccco2)[n+]2ccccc2)cc1[N+](=O)[O-] | -8.48% (inactive)
CCC1(CC)Cc2ccccc2-c2nc(CCl)[nH]c(=O)c21 | -4.46% (inactive)
CC(=O)Oc1ccc(C)cc1N1C(=O)c2ccc(C(=O)O)cc2C1=O | 21.4% (inactive)
